PubChem BioAssay (NCI)
This is part of a sample that, as a whole, favours compounds with a hit. Of some 83,000 tested, about 20% had one in any assay.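 Results are percent growth after 48 hours of single-concentration exposure. 100 means growth as in untreated cells, lower positive values show inhibition; negative values down to -100 show cell death.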 Calls of active or inactive are those of the source. The calls were made as follows: active = growth percent below 10; inactive = the rest.

What was measured:
Test in all cases: NCI-60 one-dose screen, 48 h (100 = growth as untreated, 0 = no growth, -100 = all killed)
Details in all cases: 10 µM
SK-MEL-2 melanoma = test system: SK-MEL-2 melanoma
SN12C renal = test system: SN12C renal
UO-31 renal = test system: UO-31 renal
TK-10 renal = test system: TK-10 renal
ACHN renal = test system: ACHN renal
CAKI-1 renal = test system: CAKI-1 renal
A498 renal = test system: A498 renal
MOLT-4 leukemia = test system: MOLT-4 leukemia
SR leukemia = test system: SR leukemia
RPMI-8226 leukemia = test system: RPMI-8226 leukemia
OVCAR-8 ovarian = test system: OVCAR-8 ovarian
OVCAR-5 ovarian = test system: OVCAR-5 ovarian
OVCAR-4 ovarian = test system: OVCAR-4 ovarian
SK-OV-3 ovarian = test system: SK-OV-3 ovarian
IGROV1 ovarian = test system: IGROV1 ovarian
OVCAR-3 ovarian = test system: OVCAR-3 ovarian
HS 578T breast = test system: HS 578T breast
NCI/ADR-RES ovarian = test system: NCI/ADR-RES ovarian
CCRF-CEM leukemia = test system: CCRF-CEM leukemia

Measured: growth

CCCCC(=O)N(c1ccc(Nc2c3ccccc3nc3cc([N+](=O)[O-])ccc23)cc1)S(C)(=O)=O
active: SR leukemia 5.36%
inactive: SK-MEL-2 melanoma 109% | SN12C renal 69.3% | UO-31 renal 36.7% | TK-10 renal 95.8% | ACHN renal 43.1% | CAKI-1 renal 59.9% | A498 renal 78.8% | MOLT-4 leukemia 22.8% | RPMI-8226 leukemia 35% | OVCAR-8 ovarian 71.7% | OVCAR-5 ovarian 96.9% | OVCAR-4 ovarian 81% | SK-OV-3 ovarian 80% | IGROV1 ovarian 48.7% | OVCAR-3 ovarian 88.3% | HS 578T breast 88.3% | NCI/ADR-RES ovarian 101%

Nc1ncc(-c2ccc(C(F)(F)F)cc2)c(NC2CCCCCC2)n1
active: SK-MEL-2 melanoma 0.455% | RPMI-8226 leukemia -8.42%
inactive: SN12C renal 29.9% | UO-31 renal 23.6% | TK-10 renal 36.9% | ACHN renal 16.4% | CAKI-1 renal 55.8% | A498 renal 58.8% | CCRF-CEM leukemia 31.1% | MOLT-4 leukemia 57.5% | SR leukemia 60.3% | OVCAR-4 ovarian 20% | SK-OV-3 ovarian 76.1% | IGROV1 ovarian 58.6% | OVCAR-3 ovarian 14.5% | HS 578T breast 38.4% | NCI/ADR-RES ovarian 56.9%

O=[N+]([O-])c1ccc(-c2nc(Cl)c3c(n2)CCCC3)o1
inactive: SK-MEL-2 melanoma 102% | SN12C renal 42.5% | UO-31 renal 97.8% | TK-10 renal 118% | A498 renal 84.3% | CCRF-CEM leukemia 86.8% | MOLT-4 leukemia 92.8% | SR leukemia 44.7% | RPMI-8226 leukemia 85.3% | OVCAR-8 ovarian 85% | OVCAR-5 ovarian 103% | OVCAR-4 ovarian 89.6% | SK-OV-3 ovarian 108% | IGROV1 ovarian 89.3% | OVCAR-3 ovarian 108% | HS 578T breast 86.8%
active: CAKI-1 renal -15.6%

FC(F)(F)c1ccc(-c2ncc(-c3ccc(C(F)(F)F)cc3)c(NCc3cc(C(F)(F)F)cc(C(F)(F)F)c3)n2)cc1
inactive: SK-MEL-2 melanoma 69.9% | SN12C renal 34.2% | UO-31 renal 37.1% | TK-10 renal 86.9% | CAKI-1 renal 37.5% | A498 renal 54.1% | CCRF-CEM leukemia 46.7% | MOLT-4 leukemia 59.3% | SR leukemia 83.7% | RPMI-8226 leukemia 53% | OVCAR-8 ovarian 44.5% | OVCAR-5 ovarian 79.4% | OVCAR-4 ovarian 81.3% | SK-OV-3 ovarian 82.4% | IGROV1 ovarian 65.6% | OVCAR-3 ovarian 31.9% | HS 578T breast 71.9% | NCI/ADR-RES ovarian 68.5%

CCOC(=O)c1ccc(N(C=O)CCC(=O)CCl)cc1
inactive: SK-MEL-2 melanoma 15.3% | OVCAR-4 ovarian 18.8% | SK-OV-3 ovarian 30.7% | HS 578T breast 33.2% | NCI/ADR-RES ovarian 21.4%
active: SN12C renal 7.96% | UO-31 renal -86.3% | TK-10 renal -18% | ACHN renal -37.4% | CAKI-1 renal -19.9% | A498 renal -13.5% | MOLT-4 leukemia -13.7% | SR leukemia 5.14% | RPMI-8226 leukemia -20.4% | OVCAR-8 ovarian 3.69% | IGROV1 ovarian 2.75% | OVCAR-3 ovarian -5.41%

CCOC(=O)CSC(=S)SCC(=O)OCC
inactive: SK-MEL-2 melanoma 96.7% | SN12C renal 106% | UO-31 renal 102% | TK-10 renal 132% | ACHN renal 109% | CAKI-1 renal 103% | A498 renal 121% | MOLT-4 leukemia 96.6% | SR leukemia 84.8% | RPMI-8226 leukemia 95.4% | OVCAR-5 ovarian 107% | OVCAR-4 ovarian 97.4% | SK-OV-3 ovarian 98.2% | IGROV1 ovarian 117% | OVCAR-3 ovarian 122% | HS 578T breast 106% | NCI/ADR-RES ovarian 106%

COc1ccc(C(=O)/C=C/c2cc(-c3ccc4c(c3)OCO4)n[nH]2)cc1OC
active: MOLT-4 leukemia -9.67% | SR leukemia -5.36% | RPMI-8226 leukemia 4.4%
inactive: SK-MEL-2 melanoma 84.4% | SN12C renal 60.3% | UO-31 renal 44.4% | TK-10 renal 62.8% | ACHN renal 76.3% | CAKI-1 renal 38.1% | A498 renal 41.9% | CCRF-CEM leukemia 21.6% | OVCAR-8 ovarian 47.4% | SK-OV-3 ovarian 93.3% | IGROV1 ovarian 44.1% | OVCAR-3 ovarian 36.6% | HS 578T breast 79.3% | NCI/ADR-RES ovarian 57.8%

CC(C)C[C@H](NC(=O)Cn1ccc2ccccc2c1=O)B(O)O
active: MOLT-4 leukemia 9.94% | SR leukemia 9.81%
inactive: SK-MEL-2 melanoma 63.5% | SN12C renal 75.8% | UO-31 renal 50.6% | TK-10 renal 11.7% | ACHN renal 29.1% | CAKI-1 renal 40.6% | A498 renal 30.1% | CCRF-CEM leukemia 15.2% | RPMI-8226 leukemia 11.9% | OVCAR-5 ovarian 76.9% | OVCAR-4 ovarian 93.3% | SK-OV-3 ovarian 96.7% | IGROV1 ovarian 107% | OVCAR-3 ovarian 42.3% | NCI/ADR-RES ovarian 103%

COc1ccc(S(=O)(=O)Nc2ccc(OCc3nnc(-c4ccc(Cl)cc4)o3)c(F)c2)cc1
inactive: SK-MEL-2 melanoma 40.6% | SN12C renal 68.1% | UO-31 renal 51.3% | TK-10 renal 57.6% | ACHN renal 56.6% | CAKI-1 renal 54.6% | A498 renal 47% | CCRF-CEM leukemia 54.5% | MOLT-4 leukemia 36% | SR leukemia 18.4% | RPMI-8226 leukemia 31.6% | OVCAR-5 ovarian 98.5% | OVCAR-4 ovarian 45.5% | SK-OV-3 ovarian 78.8% | IGROV1 ovarian 79.4% | OVCAR-3 ovarian 71.8% | HS 578T breast 86.3% | NCI/ADR-RES ovarian 45.7%

N/C(=N\O)c1cn(C2OC(CO)C(O)C2O)c2ncnc(N)c12 (centres undefined)
inactive: ACHN renal 11.6% | OVCAR-5 ovarian 24.3%
active: SK-MEL-2 melanoma -41.5% | SN12C renal 3.58% | UO-31 renal 10% | TK-10 renal -0.402% | CAKI-1 renal 3.33% | A498 renal -56.3% | CCRF-CEM leukemia -10.4% | MOLT-4 leukemia -27.7% | SR leukemia -4.39% | RPMI-8226 leukemia -43.6% | OVCAR-4 ovarian -21.6% | SK-OV-3 ovarian -30.2% | IGROV1 ovarian -13.7% | OVCAR-3 ovarian -18.3% | HS 578T breast -5.15% | NCI/ADR-RES ovarian 4.77%

C=CCOc1ccc2c(c1)CC[C@@H]1[C@@H]2CC[C@]2(C)C(=O)/C(=N/O)C[C@@H]12
active: TK-10 renal 9.46% | MOLT-4 leukemia -31.7% | SR leukemia 7.72% | OVCAR-4 ovarian 8.34% | IGROV1 ovarian 0.671%
inactive: SK-MEL-2 melanoma 54.6% | SN12C renal 39.3% | UO-31 renal 27.6% | ACHN renal 30.4% | CAKI-1 renal 10.7% | A498 renal 50.2% | RPMI-8226 leukemia 20.2% | OVCAR-8 ovarian 70.5% | OVCAR-5 ovarian 44.7% | SK-OV-3 ovarian 81.8% | OVCAR-3 ovarian 75.6% | HS 578T breast 35.4% | NCI/ADR-RES ovarian 57.6%

O=C(CCl)N1c2ccccc2Sc2ccc3ccccc3c21
active: SK-MEL-2 melanoma -25.5% | SN12C renal -49.1% | UO-31 renal -89.8% | TK-10 renal -57.7% | ACHN renal -89.1% | CAKI-1 renal -52.8% | A498 renal -90.2% | MOLT-4 leukemia -9.38% | SR leukemia -11.4% | RPMI-8226 leukemia -47.3% | OVCAR-8 ovarian -24.2% | OVCAR-4 ovarian -41.9% | IGROV1 ovarian -71.2% | OVCAR-3 ovarian -82.5% | HS 578T breast -0.68% | NCI/ADR-RES ovarian -25.8%
inactive: SK-OV-3 ovarian 17.6%

CC(C)OCc1cc(CN2CCN(c3cccc(Cl)c3)CC2)c(O)c2ncccc12
active: SK-MEL-2 melanoma -59.1% | SN12C renal -4.06% | UO-31 renal -6.8% | TK-10 renal 5.04% | CAKI-1 renal -49.9% | A498 renal -62.7% | CCRF-CEM leukemia -13.4% | MOLT-4 leukemia -48.6% | SR leukemia -30.6% | RPMI-8226 leukemia -25% | IGROV1 ovarian 8.86% | OVCAR-3 ovarian 2.88% | HS 578T breast -0.795% | NCI/ADR-RES ovarian -27.3%
inactive: ACHN renal 10.1% | OVCAR-5 ovarian 38.3% | OVCAR-4 ovarian 15.7% | SK-OV-3 ovarian 13.7%

N=C(N)c1ccc(-c2ccc(-c3ccccc3)s2)s1
inactive: A498 renal 32.1%
active: SK-MEL-2 melanoma -77.7% | SN12C renal -74.9% | UO-31 renal -74.1% | TK-10 renal -61.7% | ACHN renal -82.6% | CAKI-1 renal -59.4% | MOLT-4 leukemia -55.9% | SR leukemia -40% | RPMI-8226 leukemia -44.3% | OVCAR-8 ovarian -39.9% | OVCAR-5 ovarian -23.7% | OVCAR-4 ovarian -70.2% | SK-OV-3 ovarian -50.1% | IGROV1 ovarian -31.1% | OVCAR-3 ovarian -41.3% | HS 578T breast -21% | NCI/ADR-RES ovarian -35.2%

CC(C)C[C@H](NC(=O)Cn1ccc(Nc2ccccc2)cc1=O)B(O)O
active: SK-MEL-2 melanoma -2.39% | A498 renal -1.76% | MOLT-4 leukemia 1.94% | SR leukemia 4.14% | RPMI-8226 leukemia 1.74% | OVCAR-3 ovarian -45.4%
inactive: SN12C renal 47.9% | UO-31 renal 53.9% | TK-10 renal 13.5% | ACHN renal 10.1% | CAKI-1 renal 45.3% | OVCAR-8 ovarian 54.4% | OVCAR-5 ovarian 33.9% | OVCAR-4 ovarian 47.5% | SK-OV-3 ovarian 51.7% | IGROV1 ovarian 53.4% | HS 578T breast 28.9% | NCI/ADR-RES ovarian 111%

COc1ccc(-c2oncc2-c2cc(OC)c3c(c2)OCO3)cc1
active: SK-MEL-2 melanoma -1.77% | A498 renal 7.82% | SR leukemia 7.62% | OVCAR-3 ovarian 7.36% | HS 578T breast 4.09%
inactive: SN12C renal 35.9% | UO-31 renal 39.8% | TK-10 renal 48.2% | ACHN renal 41.1% | CAKI-1 renal 22.9% | CCRF-CEM leukemia 16% | MOLT-4 leukemia 22.4% | RPMI-8226 leukemia 23.8% | OVCAR-5 ovarian 37.9% | OVCAR-4 ovarian 66.2% | SK-OV-3 ovarian 19.7% | IGROV1 ovarian 53.3% | NCI/ADR-RES ovarian 18.5%

COc1ccc(C(=O)c2sc3nc(-c4cccs4)ccc3c2N)cc1OC
inactive: SK-MEL-2 melanoma 15.7% | SN12C renal 62% | UO-31 renal 45.6% | TK-10 renal 49.4% | ACHN renal 64.7% | CAKI-1 renal 62% | A498 renal 39.4% | MOLT-4 leukemia 23.3% | SR leukemia 14.5% | RPMI-8226 leukemia 43.4% | SK-OV-3 ovarian 70.9% | IGROV1 ovarian 63.3% | OVCAR-3 ovarian 45.1% | HS 578T breast 50.4% | NCI/ADR-RES ovarian 37.8%

CCc1ccc(-c2nnc(COc3ccc(-c4nc5cc(Cl)c(Cl)cc5[nH]4)cc3OC)o2)cc1
inactive: SK-MEL-2 melanoma 87.8% | SN12C renal 21.9% | UO-31 renal 91.1% | TK-10 renal 75.7% | ACHN renal 31% | CAKI-1 renal 78.6% | A498 renal 65.2% | MOLT-4 leukemia 69.8% | RPMI-8226 leukemia 56.9% | OVCAR-8 ovarian 28.9% | OVCAR-5 ovarian 103% | OVCAR-4 ovarian 45.9% | SK-OV-3 ovarian 96.9% | IGROV1 ovarian 64.5% | OVCAR-3 ovarian 65.6% | HS 578T breast 77% | NCI/ADR-RES ovarian 55%
active: SR leukemia 0.504%
